Hit rate of the full screen: of about 52,000 compounds, about 4,300 (8.3%) were called active. The full list was thinned out, with actives kept by preference. Values without a mark were called inactive. Rule as the data show it: active = survival mostly below about 52% (no sharp cut-off); inactive = mostly above about 56%.
system: DeltatarO mutant; assay: S. aureus survival, RN4220 and DeltatarO strains – OD600, teichoic acid synthesis inhibitors, primary screen (AID 463173); settings: S. aureus RN4220 wild type/DeltatarO growth, OD600, 18 h, stronger effect = lower value, screened at 18.75 µg/mL (by protocol)

Compound | survival
CCC(C(=O)Nc1cc(-c2cn3cccnc3n2)ccc1C)c1ccccc1 (configuration not stated) | 91%
CCOc1ccc(CN2C(=O)C(=O)c3cccc(C)c32)cc1OC | 118%
CCc1ccc2oc(-c3cc(NC(=O)c4cccs4)ccc3Cl)nc2c1 | 19% (active)
CCN(C(=O)CCc1nc(-c2ccc(C)cc2)no1)c1cc(C)ccc1C | -4% (active)
CCOC(=O)c1cnc2c(C(F)(F)F)cccc2c1Nc1cccc(C(=O)OC)c1 | 14% (active)
CCOc1ccc(-n2c(C)nc3c(cnn3-c3ccc(C)cc3)c2=O)cc1 | 76%
CCN(CC)CCNC(=O)c1sc2nc3n(c(=O)c2c1C)CCCCC3 | 53%
COCCCNC(=O)c1ccc2c(c1)N(Cc1ccccc1F)C(=O)c1ccccc1S2=O (configuration not stated) | 83%
Cc1cc(C)c(NC(=O)CN2C(=O)CCSc3ccc(S(=O)(=O)N4CCCC4)cc32)c(C)c1 | 84%
Cc1nn(C)c(C)c1S(=O)(=O)N(CC(=O)N1CCN(c2ccccc2)CC1)c1ccc(C(C)C)cc1 | 79%
Cc1ccc(C)c(N2CCN(CCCNC(=O)Nc3ccc(Cl)cc3)CC2)c1 | -5% (active)
CCOC(=O)c1cc2c(ccn2-c2ccc(F)cc2)n1CC(=O)N1C(C)CCCC1C (configuration not stated) | 103%
COc1cc(Cl)c(C)cc1NC(=O)Cn1ncc2c3ccccc3n(Cc3ccccc3)c2c1=O | 83%
Cc1ccc(/C=C/c2onc(C)c2S(=O)(=O)N2CCC(C(=O)Nc3ccccc3C(F)(F)F)CC2)cc1 | 75%
Cc1c(Cl)cccc1NC(=O)CCN1C(=O)c2ccccc2Sc2ncccc21 | 78%
CCN(Cc1ccccc1)C(=O)c1cc2ccc3cccnc3c2[nH]1 | 49%
Cc1c(Cl)cccc1NC(=O)CSc1nc(=O)[nH]c2c1CCC2 | 93%
Cc1ccc(Cl)cc1NC(=O)Cn1c(=O)n(Cc2ccccc2)c(=O)c2oc3ccccc3c21 | 81%
COc1ccccc1CNC(=O)CCC1N=C2c3ccccc3N=C(SCc3ccc(Cl)cc3)N2C1=O (configuration not stated) | 32% (active)
CCCc1cc(N2CCN(c3cc(Cl)ccc3C)CC2)n2cnnc2n1 | 30% (active)
O=C1CN(C(=O)COc2ccc(Cl)cc2)C(c2ccc(F)cc2)c2cc(Cl)ccc2N1 (configuration not stated) | 45%
CCOc1ccc(NC(=O)Cn2c(=O)n(Cc3ccco3)c(=O)c3ccc(C(=O)NC4CCCC4)cc32)cc1 | 97%

Compound | survival
Cn1nc(-c2ccc(C(=O)Nc3cccc(C(F)(F)F)c3)cc2)c2ccccc2c1=O | 57%
CCc1ccc(NC(=O)CSc2nccn2-c2ccc(OC)cc2)cc1 | 107%
CCC(=O)OC1CSc2nc3ccccc3n2C1 (configuration not stated) | 76%
CSc1ccc(CCNC(=O)c2ccc3c(c2)nc2n3CCCCC2)cc1 | 82%
CCOC(=O)c1ccccc1NC(=O)N1CCc2c(sc(C)c2CC)C1c1ccccc1 (configuration not stated) | 124%
CCc1ccc(OCC(=O)Nc2cc3oc4ccccc4c3cc2OC)c(Br)c1 | 123%
CCCSCCCNC(=O)c1ccc2c(c1)sc1nc(-c3ccc(OCC)cc3)cn12 | 55%
CCOc1ccc(NC(=O)COc2ccc(S(=O)(=O)NC3CCCCC3)cc2)cc1 | 62%
CCCC1(C(=O)OC)NC(c2ccc(OC)c(OC)c2)C2C(=O)N(c3ccc4c(c3)OCO4)C(=O)C21 (configuration not stated) | 84%
CN(Cc1ccc(F)cc1)S(=O)(=O)c1nnc(NC(=O)c2ccc(F)cc2)s1 | 81%
CCOC(=O)N1CCc2c(sc3c2c(=O)n(-c2ccc(Cl)cc2)c(=O)n3CC(C)C)C1 | 94%
Clc1cccc(-c2ccc(CNCCSc3nnnn3-c3ccccc3)o2)c1 | 30% (active)
Cc1cc(=O)[nH]c2nnc(SCC(N)=O)n12 | 69%
CNS(=O)(=O)c1cn(CC(=O)Nc2ccc(C)c(N(C)C)c2)cc1S(=O)(=O)NC | 83%
CCc1ccc(-n2nc(CO)c(C(=O)NCc3cccs3)n2)cc1 | 60%
CC1C(C(=O)Nc2ccccc2)CCCC1(C)C(=O)O (configuration not stated) | 80%
O=S(=O)(c1ccc2nc(N3CCN(c4ccccc4)CC3)ccc2c1)N1CCCCC1 | 6% (active)
CCCCn1cc2c(c1-c1ccc(Br)cc1)c(=O)n(C)c(=O)n2C | 58%
COC(=O)c1ccc(Oc2nc3c(c(=O)n(C)c(=O)n3C)n2C(C)C)cc1 | 85%
Cc1ccc(CNC(=O)c2ccc3c(c2)CCN3S(=O)(=O)c2ccccc2)cc1 | 37% (active)
Cc1cc(Nc2ccc(Cl)cc2C)nc(-n2nc(C)cc2C)n1 | 74%
CCOC(=O)N1CCC(NC(=O)c2cnn(-c3ccc(C)cc3)c2-n2cccc2)CC1 | 69%

Compound | survival
COc1ccc(-c2csc3nc(-c4ccc(F)cc4)oc(=O)c23)cc1 | 61%
O=C(C1CCC(Cn2c(=O)c3sccc3n(Cc3ccccc3)c2=O)CC1)N1CCCCC1 (configuration not stated) | 78%
COc1ccc(C(=O)N2c3ccc(C)cc3C(C)(c3ccccc3)CC2(C)C)cc1 (configuration not stated) | 25% (active)
Cc1cccc(-c2nnc(SCC(=O)NC3CCCCC3)o2)c1 | 82%
CCC(CC)C(=O)Nc1nnc(C(C)(C)C)s1 | 95%
CC(C)(C)C1CCc2c(sc3nc(-c4cc5cc(Cl)ccc5oc4=O)[nH]c(=O)c23)C1 (configuration not stated) | 83%
CCCCOc1ccc(Cn2c(=O)oc3ccc(C)cc32)cc1OC | 36% (active)
CCOc1ccc(NC(=O)C2CCCN(S(=O)(=O)c3ccc(Br)s3)C2)cc1 (configuration not stated) | 101%
O=C(Cn1nc(-c2ccc(Cl)cc2)ccc1=O)NCc1ccccc1Cl | 70%
CCc1sc(Nc2cccc(Cl)c2C)nc1-c1cc2cccc(OC)c2oc1=O | 67%
N#C/C(=C\c1cn(Cc2ccc(C#N)cc2)c2ccccc12)C(=O)NCc1ccco1 | 67%
Cc1c(Cl)cccc1NC(=O)c1ccc2c(c1)CCCN2S(C)(=O)=O | 70%
COC(=O)CN1C(=O)CSc2ccc(S(=O)(=O)Nc3ccccc3)cc21 | 91%
Cc1ccc(CNC(=O)c2sc3nc4n(c(=O)c3c2C)CCCCC4)cc1 | 53% (active)
Cc1ccc(NC(=O)Cn2cc(S(=O)(=O)N3CCC(C)CC3)c3ccccc3c2=O)c(Br)c1 | 84%
CC1CCc2c(sc3nnn(Cc4cccc(C(=O)OC(C)C)c4)c(=O)c23)C1 (configuration not stated) | 78%
COc1ccc(C(=O)NC(c2ccc(Cl)cc2)c2cc(Cl)c3cccnc3c2O)cc1 (configuration not stated) | 88%
CCc1cc(C(=O)Nc2cnn(Cc3ccc(F)cc3)c2)no1 | 50%
CCc1nn(CC(=O)N2CCN(c3cccc(C)c3C)CC2)c(=O)c2cc3sccc3n12 | 134%
Cc1ccc(NC(=O)Cn2cc3c(n2)CCCC3)cc1Cl | 87%
CC(=O)Nc1ccccc1-c1nc2ccccc2n(C(C)C(=O)Nc2ccccc2C(F)(F)F)c1=O (configuration not stated) | 98%
Cc1ccc(C(=O)Nc2cccc(-c3nc4ccccc4o3)c2)c(Cl)c1 | 53%

Compound | survival
Cc1ccc(CCNC(=O)c2cc3c(s2)-c2c(C)cccc2OC3)cc1 | 93%
COc1ccc(CCNS(=O)(=O)c2c(C)nc3sccn3c2=O)cc1OC | 64%
COc1ccc(CNc2nc(-c3ccco3)nn2S(=O)(=O)c2ccc3ccccc3c2)cc1OC | 58% (active)
CCC(C(=O)Nc1ccc(C(=O)OC)cc1)n1nc(-c2ccc(C)c(C)c2)ccc1=O (configuration not stated) | 86%
CCOC(=O)c1c(Nc2ccc(OCC)cc2)nnc(-c2ccccc2)c1-c1ccccc1 | -2% (active)
Cc1cc(Nc2ccc(C)c(C)c2)n2cnnc2n1 | 94%
CCOC(=O)c1c(NC(=O)c2nc(S(C)(=O)=O)ncc2Cl)sc(C(C)=O)c1C | 6% (active)
CCOc1ccc(C(=O)Nc2cc(-c3nc4ccccc4o3)ccc2C)cc1Cl | 51%
O=C(Nc1nc2n(n1)C(c1ccc(Cl)cc1)C=C(c1ccccc1)N2)c1ccco1 (configuration not stated) | 35% (active)
Cc1cccc(NC(=O)CSc2nnc(N)s2)c1 | 149%
Cc1ccc2nc(-c3ccccc3O)c(Nc3ccccc3C)n2c1 | 92%
COc1ccc(NC(=O)c2ccco2)cc1NC(=O)c1c(OC)cccc1OC | 51%
O=C1OC(Nc2ccccc2C(F)(F)F)c2ccccc21 (configuration not stated) | 45%
CC(C)CCNC(=O)c1cn(C)c2ccc(S(=O)(=O)N3CCCC3)cc2c1=O | 138%
CC(C)(C)OC(=O)N1CCC(c2c(C(=O)N3CCN(c4ncccn4)CC3)cnn2-c2ccc(F)cc2F)CC1 | 6% (active)
Cc1ccc(S(=O)(=O)N2CCCC2C(N)=O)cc1 (configuration not stated) | 59%
O=C(CN1CCN(Cc2ccccc2Cl)C1=O)NCc1ccccc1Cl | 67%
N#CC(C#N)=C1c2ccccc2-c2c1nc1ccccc1[n+]2[O-] | 78%
CCCCN1C(=O)C(O)(c2c(C)[nH]c3ccccc23)c2ccccc21 (configuration not stated) | 51%
Cc1cccc(Cn2c(COc3ccccc3)nc3ccccc32)c1 | -2% (active)
COc1ccccc1CNC(=O)c1ccc2c(c1)N(Cc1ccc(C)cc1)CCS2 | 83%

Reference: PubChem BioAssay AID463173 (ICCB-Longwood Screening Facility, Harvard Medical School, 2010)
